Data from ChEMBL document CHEMBL1961873, “Compounds: GSK PKIS; Assays: Nanosyn kinase panel” (2012).

Each compound was assayed against T1, Tyrosine-protein kinase ITK/TSK (Homo sapiens) (UniProt Q08881). Conditions: at 1 µM.
T1 sequence (whole entry): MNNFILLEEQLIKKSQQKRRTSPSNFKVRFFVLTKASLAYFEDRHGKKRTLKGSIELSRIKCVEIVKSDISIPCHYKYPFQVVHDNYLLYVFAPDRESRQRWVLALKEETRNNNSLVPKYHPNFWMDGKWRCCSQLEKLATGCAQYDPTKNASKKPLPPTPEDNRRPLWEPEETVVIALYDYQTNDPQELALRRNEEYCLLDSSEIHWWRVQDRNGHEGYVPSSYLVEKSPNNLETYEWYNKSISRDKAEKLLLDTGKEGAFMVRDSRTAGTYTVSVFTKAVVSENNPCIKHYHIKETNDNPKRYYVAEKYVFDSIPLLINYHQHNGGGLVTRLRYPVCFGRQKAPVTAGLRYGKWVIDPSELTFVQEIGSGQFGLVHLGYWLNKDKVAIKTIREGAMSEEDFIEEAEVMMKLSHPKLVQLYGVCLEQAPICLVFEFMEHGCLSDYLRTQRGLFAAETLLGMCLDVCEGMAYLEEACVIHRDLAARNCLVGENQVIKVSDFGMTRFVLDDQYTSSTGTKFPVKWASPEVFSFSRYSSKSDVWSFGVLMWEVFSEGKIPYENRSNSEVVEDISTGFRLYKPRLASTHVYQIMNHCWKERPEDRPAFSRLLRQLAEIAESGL
For `NS(=O)(=O)c1ccc(Nc2cc(-c3ccc(O)c(F)c3)n[nH]2)cc1`, the inhibition was 12.4%.
Work on `CCc1ccc(Oc2nccc(-c3c(-c4ccc(F)cc4)ncn3C3CCNCC3)n2)cc1` yielded an inhibition of 2.38%.
In the case of `CN1CCN(CCCNc2nc3ccc(Oc4ccc(NC(=O)Nc5cc(C(F)(F)F)ccc5F)cc4)cc3[nH]2)CC1`, the inhibition is reported as -1.94%.
`Fc1ccc(-c2ncn(C3CCNCC3)c2-c2ccnc(Oc3ccc(F)c(F)c3)n2)cc1` was tested, and the inhibition was -2.62%.
With `NC(=O)Cc1ccccc1Oc1nccc(-c2c(-c3ccc(F)cc3)ncn2C2CCNCC2)n1` the inhibition was 1%.
In the case of `FC(F)(F)c1cccc(Nc2nccc(-c3cnn4nc(-c5ccccc5)ccc34)n2)c1`, the inhibition is reported as 3.33%.
Compound `COc1cccc(/C=N/Nc2ncnc3c2cnn3-c2cccc(OC)c2)c1` has an inhibition of 0.34%.
Work on `CN(c1ccc(NC(=O)Nc2c(Cl)cccc2Cl)cc1)c1ccnc(Nc2cccc(CS(C)(=O)=O)c2)n1` yielded an inhibition of 71.1%.
`Cc1ccc(NC(=O)c2ccoc2)cc1-c1ccc(C(=O)NCC2CC2)cc1` was tested, and the inhibition was 1.05%.
Compound `COC(=O)Nc1nc2ccc(Sc3ccc(NC(=O)Nc4cc(C(F)(F)F)ccc4F)cc3)cc2[nH]1` has an inhibition of 0.87%.
With `COc1cc(Nc2ncc3c(C)nc(-c4cccc(Oc5ccccc5)c4)n3n2)cc(OC)c1OC` the inhibition was 2.18%.
Compound `CCS(=O)(=O)c1ccc(OC)c(Nc2ncc(-c3cccc(-c4ccccc4F)c3)o2)c1` has an inhibition of 2.37%.
With `Cc1ccc(C(=O)NC(C)C)cc1-c1ccc(C(=O)NCC2CC2)cc1` the inhibition was -0.47%.
Compound `CS(=O)(=O)CCNCc1ccc(-c2ccc3ncnc(Nc4ccc(OCc5ccccc5)c(Br)c4)c3c2)o1` has an inhibition of -2.69%.
Compound `O=C(Nc1n[nH]c2cc(-c3ccccc3)ccc12)C1CC1` has an inhibition of 2.12%.
`COc1ccc(C2=C(N3CCc4ccccc43)C(=O)NC2=O)cc1` gave an inhibition of 2.26%.
Work on `NC(=O)c1cc(-c2ccc(F)cc2)cc(-c2ccncc2)c1N` yielded an inhibition of -0.8%.
In the case of `COc1cc2ncn(-c3cc(OCc4cccs4)c(C(N)=O)s3)c2cc1OC`, the inhibition is reported as 2.34%.

Each compound was assayed against Tyrosine-protein kinase JAK1 (Homo sapiens) (UniProt P23458). Conditions: at 0.1 µM.
Sequence of Tyrosine-protein kinase JAK1 (Homo sapiens) (P23458 whole entry): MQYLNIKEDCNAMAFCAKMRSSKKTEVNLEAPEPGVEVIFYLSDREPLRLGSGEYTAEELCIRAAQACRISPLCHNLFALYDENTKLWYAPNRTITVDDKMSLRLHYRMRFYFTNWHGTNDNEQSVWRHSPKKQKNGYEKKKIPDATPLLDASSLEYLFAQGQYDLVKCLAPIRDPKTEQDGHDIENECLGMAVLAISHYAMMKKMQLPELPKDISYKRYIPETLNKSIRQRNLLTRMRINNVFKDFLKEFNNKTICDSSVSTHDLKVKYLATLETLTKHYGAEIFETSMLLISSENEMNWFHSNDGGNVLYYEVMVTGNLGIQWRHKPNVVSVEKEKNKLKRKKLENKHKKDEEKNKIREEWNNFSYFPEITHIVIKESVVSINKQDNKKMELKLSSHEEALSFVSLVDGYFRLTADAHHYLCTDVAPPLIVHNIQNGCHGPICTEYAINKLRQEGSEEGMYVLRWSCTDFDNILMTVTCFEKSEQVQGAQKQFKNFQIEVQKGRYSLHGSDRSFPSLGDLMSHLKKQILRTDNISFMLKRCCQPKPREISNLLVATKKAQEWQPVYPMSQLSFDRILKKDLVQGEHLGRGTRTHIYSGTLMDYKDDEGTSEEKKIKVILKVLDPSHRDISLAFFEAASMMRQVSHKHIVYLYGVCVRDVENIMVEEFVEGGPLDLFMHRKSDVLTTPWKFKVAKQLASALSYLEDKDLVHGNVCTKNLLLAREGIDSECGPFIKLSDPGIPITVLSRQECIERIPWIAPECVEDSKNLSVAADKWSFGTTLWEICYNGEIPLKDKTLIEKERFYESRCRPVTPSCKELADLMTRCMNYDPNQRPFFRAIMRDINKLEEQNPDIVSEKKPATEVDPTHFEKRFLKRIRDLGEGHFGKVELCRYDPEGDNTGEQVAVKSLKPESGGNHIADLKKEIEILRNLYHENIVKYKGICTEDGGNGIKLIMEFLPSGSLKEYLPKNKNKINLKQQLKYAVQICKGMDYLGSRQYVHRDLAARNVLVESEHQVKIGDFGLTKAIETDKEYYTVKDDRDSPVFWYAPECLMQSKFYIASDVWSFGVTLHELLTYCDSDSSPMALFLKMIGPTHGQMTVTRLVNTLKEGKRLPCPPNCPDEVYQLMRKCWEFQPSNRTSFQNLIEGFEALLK
For `CCN(CC)Cc1ccc(Nc2nccc(-c3cnn4ncccc34)n2)cc1`, the inhibition was 4.71%.
`CCC(=O)Nc1ccc(C)c(-c2ccc(C(=O)NCC3CC3)cc2)c1` showed an inhibition of 2.44%.
`COc1cc(C)c(N(C)C(=O)CN(C)C)cc1Nc1nc(Nc2cccc(F)c2C(N)=O)c2cc[nH]c2n1` showed an inhibition of 3.43%.
Work on `CCc1cccc(CC)c1/C=C/c1cncc(C(=O)NC)c1` yielded an inhibition of 2.03%.
Work on `COc1ccc2cc(-c3c(-c4ccncc4)nc(-c4ccc(S(C)(=O)=O)cc4C)n3C)ccc2c1` yielded an inhibition of 5.05%.
`Cc1nnc(-c2ccc(C)c(-c3ccc(C(=O)NCc4ccc(Cl)cc4)cc3)c2)o1` showed an inhibition of 4.61%.
Work on `COc1cc(Nc2ncc(-c3ccccc3)o2)cc(OC)c1OC` yielded an inhibition of -8.6%.
For `NCc1ccc(-n2c(-c3nonc3N)nc3cnccc32)cc1`, the inhibition was 4.99%.
`COc1cc2ncn(-c3cc(OCCc4ccccc4)c(C(N)=O)s3)c2cc1OC` gave an inhibition of 1.72%.
`O=C(Nc1ccc(Oc2ccc3[nH]c(NC(=O)c4ccccc4)nc3c2)cc1)Nc1cc(C(F)(F)F)ccc1F` was tested, and the inhibition was 1.88%.
Work on `O=C1Nc2ccc(I)cc2C1=Cc1cc(Br)c(O)c(Br)c1` yielded an inhibition of 1.44%.
`C[C@@H](Oc1cc(-n2cnc3ccc(OCC4CCN(C)CC4)cc32)sc1C(N)=O)c1ccccc1Cl` gave an inhibition of 8.98%.
With `CN(C)CCOc1ccc(-c2cc(-c3ccc4c(c3)CCC4=NO)c(-c3ccncc3)o2)cc1` the inhibition was 1.5%.
Compound `O=C1NC(=O)C(c2cccc(Cl)c2)=C1Nc1ccc(Cl)c(C(=O)O)c1` has an inhibition of 4.75%.
In the case of `NS(=O)(=O)c1ccc(N/N=C2\C(=O)Nc3ccc(C(=O)NCCCn4ccnc4)cc32)cc1`, the inhibition is reported as 5.06%.
With `COc1cc(Nc2ncc3c(C)nc(-c4cccc(C(F)(F)F)c4)n3n2)cc(OC)c1OC` the inhibition was 3.02%.
Work on `NS(=O)(=O)c1ccc(Nc2cc(-c3ccc(O)c(F)c3)n[nH]2)cc1` yielded an inhibition of -7.43%.
Work on `CCc1ccc(Oc2nccc(-c3c(-c4ccc(F)cc4)ncn3C3CCNCC3)n2)cc1` yielded an inhibition of 4.16%.
Compound `CN1CCN(CCCNc2nc3ccc(Oc4ccc(NC(=O)Nc5cc(C(F)(F)F)ccc5F)cc4)cc3[nH]2)CC1` has an inhibition of 6.45%.
`Fc1ccc(-c2ncn(C3CCNCC3)c2-c2ccnc(Oc3ccc(F)c(F)c3)n2)cc1` gave an inhibition of 3.04%.
`NC(=O)Cc1ccccc1Oc1nccc(-c2c(-c3ccc(F)cc3)ncn2C2CCNCC2)n1` gave an inhibition of 2.63%.
Work on `FC(F)(F)c1cccc(Nc2nccc(-c3cnn4nc(-c5ccccc5)ccc34)n2)c1` yielded an inhibition of -0.86%.
In the case of `COc1cccc(/C=N/Nc2ncnc3c2cnn3-c2cccc(OC)c2)c1`, the inhibition is reported as 1.61%.
With `CN(c1ccc(NC(=O)Nc2c(Cl)cccc2Cl)cc1)c1ccnc(Nc2cccc(CS(C)(=O)=O)c2)n1` the inhibition was 8.34%.
`Cc1ccc(NC(=O)c2ccoc2)cc1-c1ccc(C(=O)NCC2CC2)cc1` showed an inhibition of 1%.
`COC(=O)Nc1nc2ccc(Sc3ccc(NC(=O)Nc4cc(C(F)(F)F)ccc4F)cc3)cc2[nH]1` showed an inhibition of 0.69%.
In the case of `COc1cc(Nc2ncc3c(C)nc(-c4cccc(Oc5ccccc5)c4)n3n2)cc(OC)c1OC`, the inhibition is reported as 1.98%.
Work on `CCS(=O)(=O)c1ccc(OC)c(Nc2ncc(-c3cccc(-c4ccccc4F)c3)o2)c1` yielded an inhibition of -2.17%.
`Cc1ccc(C(=O)NC(C)C)cc1-c1ccc(C(=O)NCC2CC2)cc1` was tested, and the inhibition was -3.33%.
`CS(=O)(=O)CCNCc1ccc(-c2ccc3ncnc(Nc4ccc(OCc5ccccc5)c(Br)c4)c3c2)o1` was tested, and the inhibition was 3.52%.
`O=C(Nc1n[nH]c2cc(-c3ccccc3)ccc12)C1CC1` gave an inhibition of 2.85%.
`COc1ccc(C2=C(N3CCc4ccccc43)C(=O)NC2=O)cc1` was tested, and the inhibition was 3.92%.
Compound `NC(=O)c1cc(-c2ccc(F)cc2)cc(-c2ccncc2)c1N` has an inhibition of 3.49%.
In the case of `COc1cc2ncn(-c3cc(OCc4cccs4)c(C(N)=O)s3)c2cc1OC`, the inhibition is reported as 9.11%.
